Results filed as inconclusive are left out. A call without a number means that no potency is given here. Calls of active or inactive are those of the source. Calls come from the whole dose curve; as a rule, active = well fitted curve in the direction sought with a large enough effect; inconclusive = small, poorly fitted or top-dose-only effect, or another doubt; inactive = no such curve, though single readings can be large; an effect the other way counts as inactive or inconclusive.
Key:
[1] = Quantitative High-Throughput drug screen in 47 multiple myeloma cell lines against the NCATS MIPE library collection: ARD_JJKsccE7 cell viability assay (AID 1918929; note: potency is the fitted concentration of half-maximal effect)
Method in brief: (§1)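 Viability readout: CellTiter-Glo luminescence following 5 min room-temperature incubation with reagent. Prior exposure: 48 h, 37C, humidified 5% CO2, 500 cells per well.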

[2] = Quantitative High-Throughput drug screen in 47 multiple myeloma cell lines against the NCATS MIPE library collection: KMM1_JCRB cell viability assay (AID 1918960); note: nearly all actives have a fitted effect of over 30% in size; note: potency is the fitted concentration of half-maximal effect
Method in brief: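 CellTiter-Glo luminescence after 48 h exposure gives viability, scaled between DMSO-only (100%) and media-only (0%) controls. Library compounds are pinned onto 500 myeloma cells per well, incubated at 37C with 5% CO2.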

[3] = Quantitative High-Throughput drug screen in 47 multiple myeloma cell lines against the NCATS MIPE library collection: Karpas417_ECACC cell viability assay (AID 1918961); details: Karpas417 myeloma viability, CellTiter-Glo ATP luminescence, 48 h; viability (% of DMSO): at 45.8 µM (top of the series); note: potency is the fitted concentration of half-maximal effect
Method in brief: (§2)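 CellTiter-Glo ATP luminescence gave viability after 48 h compound treatment at 37C of 500 multiple myeloma cells per well. Normalisation used DMSO-only wells as 100% and media-only wells as 0% viability; primary qHTS of approved and investigational drugs.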

[4] = Quantitative High-Throughput drug screen in 47 multiple myeloma cell lines against the NCATS MIPE library collection: JIM1_ECACC cell viability assay (AID 1918964; note: potency is the fitted concentration of half-maximal effect)
Method in brief: as §1

[5] = Quantitative High-Throughput drug screen in 47 multiple myeloma cell lines against the NCATS MIPE library collection: INA6_PLB cell viability assay (AID 1918965; note: nearly all actives have a fitted effect of over 55% in size; note: potency is the fitted concentration of half-maximal effect)
Method in brief: as §2

[6] = Quantitative High-Throughput drug screen in 47 multiple myeloma cell lines against the NCATS MIPE library collection: Karpas25_ECACC cell viability assay (AID 1918968; note: nearly all actives have a fitted effect of over 35% in size; note: potency is the fitted concentration of half-maximal effect)
Method in brief: as §1

[7] = Quantitative High-Throughput drug screen in 47 multiple myeloma cell lines against the NCATS MIPE library collection: KMS27_JCRB cell viability assay (AID 1918970); note: nearly all actives have a fitted effect of over 30% in size; note: potency is the fitted concentration of half-maximal effect
Method in brief: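 Luminescent ATP read-out (CellTiter-Glo, 5 min at room temperature) after 48 h compound exposure of 500 KMS27_JCRB cells per well; DMSO wells define full viability and media-only wells zero.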

[8] = Quantitative High-Throughput drug screen in 47 multiple myeloma cell lines against the NCATS MIPE library collection: KMS12BM_JCRB cell viability assay (AID 1918971); note: nearly all actives have a fitted effect of over 35% in size; note: potency is the fitted concentration of half-maximal effect
Method in brief: (§3)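 Inhibition of cell viability is measured here. Each line was plated at 500 cells per well, treated with MIPE 4.0 drugs, kept 48 hours at 37C, then assayed for ATP content by CellTiter-Glo luminescence.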

[9] = Quantitative High-Throughput drug screen in 47 multiple myeloma cell lines against the NCATS MIPE library collection: KMS12PE_JCRB cell viability assay (AID 1918972); note: nearly all actives have a fitted effect of over 30% in size; note: potency is the fitted concentration of half-maximal effect
Method in brief: as §2

[10] = Quantitative High-Throughput drug screen in 47 multiple myeloma cell lines against the NCATS MIPE library collection: KMS21BM_JCRB cell viability assay (AID 1918974); details: ATP luminescence, 48 h; viability: at 45.8 µM (top of the series) unless noted; note: potency is the fitted concentration of half-maximal effect
Method in brief: as §1

[11] = Quantitative High-Throughput drug screen in 47 multiple myeloma cell lines against the NCATS MIPE library collection: Karpas620_DSMZ cell viability assay (AID 1918959); note: nearly all actives have a fitted effect of over 30% in size; note: potency is the fitted concentration of half-maximal effect
Method in brief: (§4)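 Myeloma cells (500 per well) were exposed to MIPE 4.0 compounds by pin transfer and incubated 48 hours at 37C, 5% CO2. Viability was read as ATP by CellTiter-Glo luminescence, normalised to DMSO (100%) and media-only (0%) wells.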

[12] = Quantitative High-Throughput drug screen in 47 multiple myeloma cell lines against the NCATS MIPE library collection: JIM3_ECACC cell viability assay (AID 1918963; note: nearly all actives have a fitted effect of over 35% in size; note: potency is the fitted concentration of half-maximal effect)
Method in brief: as §4

[13] = Quantitative High-Throughput drug screen in 47 multiple myeloma cell lines against the NCATS MIPE library collection: KMS20_JCRB cell viability assay (AID 1918973); note: potency is the fitted concentration of half-maximal effect; nearly all actives have a fitted effect of over 45% in size
Method in brief: as §1

[14] = Quantitative High-Throughput drug screen in 47 multiple myeloma cell lines against the NCATS MIPE library collection: KMS26_JCRB cell viability assay (AID 1918975); note: nearly all actives have a fitted effect of over 45% in size; note: potency is the fitted concentration of half-maximal effect
Method in brief: as §3

[15] = Quantitative High-Throughput drug screen in 47 multiple myeloma cell lines against the NCATS MIPE library collection: MMM1_PLB cell viability assay (AID 1918976); note: nearly all actives have a fitted effect of over 35% in size; note: potency is the fitted concentration of half-maximal effect
Method in brief: (§5)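 ATP-based CellTiter-Glo luminescence after 48 h drug exposure (37 °C, 5% CO2) of 500 myeloma cells per well. DMSO-only wells set 100% viability, media-only wells 0%; MIPE 4.0 library added by pin tool.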

[16] = Quantitative High-Throughput drug screen in 47 multiple myeloma cell lines against the NCATS MIPE library collection: MOLP8_DSMZ cell viability assay (AID 1918977); note: nearly all actives have a fitted effect of over 45% in size; note: potency is the fitted concentration of half-maximal effect
Method in brief: as §5

[17] = Quantitative High-Throughput drug screen in 47 multiple myeloma cell lines against the NCATS MIPE library collection: NCIH929_DSMZ cell viability assay (AID 1918978); note: nearly all actives have a fitted effect of over 35% in size; note: potency is the fitted concentration of half-maximal effect
Method in brief: as §5

[18] = Quantitative High-Throughput drug screen in 47 multiple myeloma cell lines against the NCATS MIPE library collection: H1112_PLB cell viability assay (AID 1918967; note: nearly all actives have a fitted effect of over 30% in size)
Method in brief: as §1

[19] = Quantitative High-Throughput drug screen in 47 multiple myeloma cell lines against the NCATS MIPE library collection: KHM11_PLB cell viability assay (AID 1918962); note: nearly all actives have a fitted effect of over 35% in size
Method in brief: as §4

## Clc1ccc(C(Cn2ccnc2)OCc2c(Cl)cccc2Cl)c(Cl)c1 (stereo not given)
[1]
  Potency: 16.6 µM (active)
[2]
  Potency: 18.7 µM (active)
[3]
  Potency: 16.6 µM (active)
[4]
  Potency: 23.5 µM (active)
[5]
  Potency: 29.6 µM (active)
[6]
  Potency: 26.4 µM (active)
[7]
  Potency: 23.5 µM (active)
[8]
  Potency: 23.5 µM (active)
[9]
  Potency: 14.8 µM (active)
[10]
  Potency: 20.9 µM (active)

## NCCCCNCCCN
[1]
  Potency: inactive
[11]
  Potency: 18.7 µM (active)
[12]
  Potency: 18.7 µM (active)
[5]
  Potency: 11.8 µM (active)
[6]
  Potency: 18.7 µM (active)
[8]
  Potency: 20.9 µM (active)
[13]
  Potency: 18.7 µM (active)
[14]
  Potency: 3.72 µM (active)
[15]
  Potency: 10.5 µM (active)
[16]
  Potency: 4.18 µM (active)
[17]
  Potency: 18.7 µM (active)

## C[C@]12CCC(=O)C=C1CC[C@@H]1[C@H]2[C@@H](O)C[C@@]2(C)[C@H]1CC[C@]2(O)C(=O)CO
[1]
  Potency: 0.0118 µM (active)
[11]
  Potency: inactive
[12]
  Potency: inactive
[4]
  Potency: inactive
[6]
  Potency: 5.9 µM (active)
[7]
  Potency: inactive

## C[Se]CCC(N)C(=O)O (stereo not given)
[1]
  Potency: inactive
[2]
  Potency: inactive
[3]
  Potency: inactive
[12]
  Potency: inactive
[4]
  Potency: inactive
[18]
  Potency: inactive
[6]
  Potency: inactive
[7]
  Potency: inactive
[8]
  Potency: inactive
[9]
  Potency: inactive
[10]
  viability: 325% [at 92.2 µM] (active)
[15]
  Potency: 0.855 µM (active)
[17]
  Potency: inactive

## NNc1nncc2ccccc12
[1]
  Potency: inactive
[11]
  Potency: inactive
[2]
  Potency: inactive
[12]
  Potency: inactive
[18]
  Potency: inactive
[7]
  Potency: inactive
[8]
  Potency: inactive
[9]
  Potency: inactive
[14]
  Potency: inactive
[15]
  Potency: 20.9 µM (active)
[17]
  Potency: inactive

## O=c1c(O)c(-c2ccc(O)cc2O)oc2cc(O)cc(O)c12
[1]
  Potency: inactive
[2]
  Potency: inactive
[3]
  Potency: inactive
[19]
  Potency: inactive
[12]
  Potency: inactive
[18]
  Potency: inactive
[6]
  Potency: 10.5 µM (active)
[8]
  Potency: 2.09 µM (active)

## Cc1ncc([N+](=O)[O-])n1CC(C)O (stereo not given)
[1]
  Potency: inactive
[11]
  Potency: inactive
[2]
  Potency: inactive
[6]
  Potency: 11.8 µM (active)
[7]
  Potency: inactive
[8]
  Potency: inactive
[9]
  Potency: inactive
[17]
  Potency: 20.9 µM (active)

## CCOC(=O)C1=C(O)C(=O)N(Cc2ccccc2)C1
[1]
  Potency: inactive
[2]
  Potency: inactive
[12]
  Potency: inactive
[5]
  Potency: inactive
[18]
  Potency: inactive
[8]
  Potency: inactive
[9]
  Potency: inactive
[10]
  Potency: inactive
[15]
  Potency: 1.66 µM (active)
[17]
  Potency: inactive

## c1ccc2[nH]c(-c3cscn3)nc2c1
[1]
  Potency: inactive
[2]
  Potency: inactive
[12]
  Potency: inactive
[5]
  Potency: inactive
[18]
  Potency: inactive
[6]
  Potency: inactive
[8]
  Potency: inactive
[9]
  Potency: inactive
[16]
  Potency: inactive
[17]
  Potency: inactive

## CCOC(=O)c1c(C)n(C)c2ccc(O)cc12
[1]
  Potency: inactive
[11]
  Potency: inactive
[2]
  Potency: inactive
[12]
  Potency: inactive
[18]
  Potency: inactive
[6]
  Potency: inactive
[7]
  Potency: inactive
[9]
  Potency: inactive
[14]
  Potency: inactive
[16]
  Potency: inactive
[17]
  Potency: inactive

## Oc1ccc(OCc2ccccc2)cc1
[1]
  Potency: inactive
[11]
  Potency: inactive
[3]
  Potency: inactive
[12]
  Potency: inactive
[4]
  Potency: inactive
[18]
  Potency: inactive
[6]
  Potency: inactive
[7]
  Potency: inactive
[9]
  Potency: inactive
[15]
  Potency: 5.9 µM (active)
[17]
  Potency: inactive

## Cc1cccc(-c2[nH]ncc2-c2ccc3ncccc3n2)n1
[1]
  Potency: inactive
[11]
  Potency: inactive
[12]
  Potency: inactive
[18]
  Potency: inactive
[9]
  Potency: inactive
[15]
  Potency: inactive
[17]
  Potency: inactive

## O=C(O)c1cn(-c2ccc(F)cc2)c2cc(N3CCNCC3)c(F)cc2c1=O
[1]
  Potency: inactive
[2]
  Potency: inactive
[12]
  Potency: inactive
[4]
  Potency: inactive
[5]
  Potency: inactive
[18]
  Potency: inactive
[6]
  Potency: inactive
[7]
  Potency: inactive
[8]
  Potency: 2.35 µM (active)
[9]
  Potency: inactive
[14]
  Potency: inactive
[15]
  Potency: 11.8 µM (active)
[17]
  Potency: inactive

## Clc1ccc2c(N3CCN(CCCN4CCN(c5ccnc6cc(Cl)ccc56)CC4)CC3)ccnc2c1
[1]
  Potency: inactive
[2]
  Potency: inactive
[12]
  Potency: inactive
[5]
  Potency: inactive
[18]
  Potency: inactive
[6]
  Potency: inactive
[7]
  Potency: inactive
[8]
  Potency: inactive
[17]
  Potency: inactive

## CCOC(=O)C(C)Oc1cccc2c(=O)n(CC(=O)Nc3ccc4c(c3)OCCO4)ccc12 (stereo not given)
[1]
  Potency: inactive
[2]
  Potency: 13.2 µM (active)
[19]
  Potency: inactive
[4]
  Potency: inactive
[5]
  Potency: inactive
[18]
  Potency: inactive
[7]
  Potency: inactive
[8]
  Potency: 23.5 µM (active)
[9]
  Potency: inactive
[17]
  Potency: inactive

## COCCCN1CCC(NC(=O)c2cc(Cl)c(N)c3c2OCC3)CC1
[1]
  Potency: 20.9 µM (active)
[2]
  Potency: 20.9 µM (active)
[12]
  Potency: 18.7 µM (active)
[4]
  Potency: 16.6 µM (active)
[5]
  Potency: 18.7 µM (active)
[7]
  Potency: 18.7 µM (active)
[9]
  Potency: 16.6 µM (active)

## CCC[C@@H]1C[C@@H](C(=O)N[C@@H]([C@H]2O[C@H](SC)[C@H](O)[C@@H](O)[C@H]2O)[C@@H](C)O)N(C)C1
[1]
  Potency: inactive
[2]
  Potency: inactive
[3]
  Potency: inactive
[19]
  Potency: inactive
[12]
  Potency: inactive
[18]
  Potency: inactive
[6]
  Potency: inactive
[7]
  Potency: inactive
[8]
  Potency: 2.64 µM (active)
[9]
  Potency: inactive
[14]
  Potency: inactive
[16]
  Potency: inactive
[17]
  Potency: inactive

## CCCCN(CCCC)CCC(O)c1cc2c(Cl)cc(Cl)cc2c2cc(C(F)(F)F)ccc12 (stereo not given)
[1]
  Potency: inactive
[11]
  Potency: inactive
[5]
  Potency: 18.7 µM (active)
[6]
  Potency: 14.8 µM (active)
[8]
  Potency: 20.9 µM (active)
[9]
  Potency: inactive
[14]
  Potency: inactive
